Measured values taken from article PMC7862700, “An all-to-all approach to the identification of sequence-specific readers for epigenetic DNA modifications on cytosine”.

Legend:
Assay in all cases: DAPPL (digital affinity profiling via proximity ligation, sequencing); 10 mM Tris-HCl pH 7.5, 50 mM NaCl, 1 mM DTT, 4% glycerol, room temperature, 30 min; GST-TFs on glutathione beads, 16-mer random dsDNA library, 0.1% formaldehyde crosslink after washing; high values mean tight binding
Conditions in all cases: protein: recombinant; tags: N-terminal GST; dsDNA, one strand shown
ELK1 = biological target: T1, ELK1 (Homo sapiens, UniProt P19419 1-428)
T1 sequence: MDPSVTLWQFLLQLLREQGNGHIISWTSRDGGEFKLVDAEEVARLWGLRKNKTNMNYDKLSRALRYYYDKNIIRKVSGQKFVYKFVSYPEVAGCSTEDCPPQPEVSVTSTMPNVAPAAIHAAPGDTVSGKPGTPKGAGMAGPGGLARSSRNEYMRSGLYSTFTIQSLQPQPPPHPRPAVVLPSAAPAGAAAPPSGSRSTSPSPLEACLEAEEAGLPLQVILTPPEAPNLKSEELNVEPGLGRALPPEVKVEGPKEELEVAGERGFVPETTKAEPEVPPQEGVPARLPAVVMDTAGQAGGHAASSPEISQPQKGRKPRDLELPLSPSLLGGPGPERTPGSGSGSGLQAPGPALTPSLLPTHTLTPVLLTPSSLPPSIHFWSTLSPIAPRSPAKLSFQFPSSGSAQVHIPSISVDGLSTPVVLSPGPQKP
Summary of the method: (§1)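 Beads coated with glutathione captured GST-fused human transcription factors that had been expressed in yeast, and the factors were then given DNA barcodes and pooled with a tag-only sample. The pools were incubated with 200 nmole of a random double-stranded 16-mer DNA library in Tris/NaCl/DTT/glycerol buffer for 30 min at room temperature, washed, crosslinked with 0.1% formaldehyde and proximity-ligated with BsaI/T4 ligase at 37 °C for 1 h. PCR amplification and Illumina NextSeq500 sequencing came last. Binding signal is each hexamer's read frequency for a factor divided by its frequency for the tag-only sample.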

GABPA = biological target: T2, GABPA (Homo sapiens, UniProt Q06546 1-454)
T2 sequence: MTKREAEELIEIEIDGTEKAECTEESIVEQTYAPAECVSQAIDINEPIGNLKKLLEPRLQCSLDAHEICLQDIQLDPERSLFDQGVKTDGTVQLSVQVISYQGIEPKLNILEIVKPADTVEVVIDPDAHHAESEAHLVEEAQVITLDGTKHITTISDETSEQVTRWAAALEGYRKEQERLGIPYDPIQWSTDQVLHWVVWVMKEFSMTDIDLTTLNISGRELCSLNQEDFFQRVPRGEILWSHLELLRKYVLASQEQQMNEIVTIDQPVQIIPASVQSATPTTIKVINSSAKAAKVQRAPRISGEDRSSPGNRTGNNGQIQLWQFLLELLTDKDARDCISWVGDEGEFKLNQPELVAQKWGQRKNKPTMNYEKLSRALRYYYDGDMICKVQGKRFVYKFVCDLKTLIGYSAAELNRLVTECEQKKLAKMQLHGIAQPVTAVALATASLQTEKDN
Summary of the method: as §1

ERG = biological target: T3, ERG (Homo sapiens, UniProt P11308 1-479)
T3 sequence: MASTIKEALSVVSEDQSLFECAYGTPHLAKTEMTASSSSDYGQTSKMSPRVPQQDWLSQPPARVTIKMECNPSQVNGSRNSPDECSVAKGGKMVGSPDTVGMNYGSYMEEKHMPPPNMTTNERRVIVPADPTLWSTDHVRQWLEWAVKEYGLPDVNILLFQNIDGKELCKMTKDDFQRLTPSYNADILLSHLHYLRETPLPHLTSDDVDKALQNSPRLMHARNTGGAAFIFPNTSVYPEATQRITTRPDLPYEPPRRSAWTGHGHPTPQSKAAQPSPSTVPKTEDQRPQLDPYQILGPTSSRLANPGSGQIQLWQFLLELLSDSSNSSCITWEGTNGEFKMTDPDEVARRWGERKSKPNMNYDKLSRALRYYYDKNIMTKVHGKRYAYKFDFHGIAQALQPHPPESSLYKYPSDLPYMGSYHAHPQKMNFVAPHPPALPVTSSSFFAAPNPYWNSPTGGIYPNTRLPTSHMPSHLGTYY
Summary of the method: as §1

ELF1 = ELF1 (Homo sapiens, UniProt P32519 1-619)
Sequence of ELF1 (P32519 whole entry): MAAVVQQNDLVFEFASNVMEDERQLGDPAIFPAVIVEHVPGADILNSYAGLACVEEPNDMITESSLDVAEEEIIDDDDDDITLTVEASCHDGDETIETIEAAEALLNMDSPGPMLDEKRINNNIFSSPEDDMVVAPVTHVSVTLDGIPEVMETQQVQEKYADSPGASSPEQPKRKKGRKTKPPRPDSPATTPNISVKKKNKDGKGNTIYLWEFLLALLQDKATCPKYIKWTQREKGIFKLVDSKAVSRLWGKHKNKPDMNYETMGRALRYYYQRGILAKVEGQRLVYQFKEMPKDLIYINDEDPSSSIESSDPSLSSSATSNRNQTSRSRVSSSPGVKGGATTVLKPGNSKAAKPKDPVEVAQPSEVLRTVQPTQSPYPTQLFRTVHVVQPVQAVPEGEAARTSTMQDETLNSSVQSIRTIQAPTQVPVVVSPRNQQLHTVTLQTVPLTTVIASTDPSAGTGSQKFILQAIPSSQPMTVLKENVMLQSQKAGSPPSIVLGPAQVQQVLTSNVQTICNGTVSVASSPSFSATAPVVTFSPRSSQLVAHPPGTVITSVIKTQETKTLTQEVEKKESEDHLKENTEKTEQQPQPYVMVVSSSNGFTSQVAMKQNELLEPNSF
Summary of the method: as §1

EHF = biological target: T4, EHF (Homo sapiens, UniProt Q9NZC4 1-300)
T4 sequence: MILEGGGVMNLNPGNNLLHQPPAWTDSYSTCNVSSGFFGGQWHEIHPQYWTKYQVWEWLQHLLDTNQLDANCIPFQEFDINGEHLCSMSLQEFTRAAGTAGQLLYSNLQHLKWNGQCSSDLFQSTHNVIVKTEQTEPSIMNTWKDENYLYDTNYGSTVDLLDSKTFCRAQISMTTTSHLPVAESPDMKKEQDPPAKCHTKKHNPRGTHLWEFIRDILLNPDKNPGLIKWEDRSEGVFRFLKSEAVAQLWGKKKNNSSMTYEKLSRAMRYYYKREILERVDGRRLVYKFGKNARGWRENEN
Summary of the method: as §1

SPIB = SPIB (Homo sapiens, UniProt Q01892 1-262)
Sequence of SPIB (Q01892 whole entry): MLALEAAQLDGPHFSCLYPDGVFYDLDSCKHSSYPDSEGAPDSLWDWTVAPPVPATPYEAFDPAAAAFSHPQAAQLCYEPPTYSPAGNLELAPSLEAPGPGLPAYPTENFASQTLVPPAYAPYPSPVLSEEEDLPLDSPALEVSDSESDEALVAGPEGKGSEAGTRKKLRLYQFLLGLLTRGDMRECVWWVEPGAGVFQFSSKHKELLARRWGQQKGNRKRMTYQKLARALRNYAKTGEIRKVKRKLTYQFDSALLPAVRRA
Summary of the method: as §1

ELK3 = biological target: T5, ELK3 (Homo sapiens, UniProt P41970 1-407)
T5 sequence: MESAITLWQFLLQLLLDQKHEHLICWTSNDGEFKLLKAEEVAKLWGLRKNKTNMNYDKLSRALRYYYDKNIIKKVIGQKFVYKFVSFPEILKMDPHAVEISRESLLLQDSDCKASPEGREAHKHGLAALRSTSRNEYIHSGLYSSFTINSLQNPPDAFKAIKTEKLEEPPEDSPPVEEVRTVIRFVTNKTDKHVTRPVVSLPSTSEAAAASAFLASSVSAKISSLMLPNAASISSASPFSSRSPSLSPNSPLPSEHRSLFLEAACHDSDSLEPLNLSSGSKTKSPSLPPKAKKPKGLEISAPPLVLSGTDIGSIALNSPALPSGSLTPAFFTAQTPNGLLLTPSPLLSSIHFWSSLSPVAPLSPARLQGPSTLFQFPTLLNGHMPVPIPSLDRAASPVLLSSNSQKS
Summary of the method: as §1

ETV5 = ETV5 (Homo sapiens, UniProt P41161 1-510)
Sequence of ETV5 (P41161 whole entry): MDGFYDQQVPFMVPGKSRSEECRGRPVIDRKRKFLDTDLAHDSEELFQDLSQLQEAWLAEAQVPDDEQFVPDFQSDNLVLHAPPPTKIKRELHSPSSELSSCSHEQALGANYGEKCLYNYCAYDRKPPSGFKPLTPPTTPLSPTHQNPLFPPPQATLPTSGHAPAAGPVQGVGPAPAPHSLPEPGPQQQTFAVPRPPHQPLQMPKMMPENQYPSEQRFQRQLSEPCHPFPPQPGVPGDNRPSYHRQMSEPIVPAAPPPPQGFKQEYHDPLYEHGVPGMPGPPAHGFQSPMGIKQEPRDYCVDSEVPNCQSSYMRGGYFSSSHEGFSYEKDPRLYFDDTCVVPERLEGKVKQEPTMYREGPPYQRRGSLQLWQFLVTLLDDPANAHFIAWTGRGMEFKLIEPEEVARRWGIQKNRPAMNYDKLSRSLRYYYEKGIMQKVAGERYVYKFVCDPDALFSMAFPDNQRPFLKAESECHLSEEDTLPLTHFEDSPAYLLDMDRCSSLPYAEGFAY
Summary of the method: as §1

SPIC = biological target: T6, SPIC (Homo sapiens, UniProt Q8N5J4 1-248)
T6 sequence: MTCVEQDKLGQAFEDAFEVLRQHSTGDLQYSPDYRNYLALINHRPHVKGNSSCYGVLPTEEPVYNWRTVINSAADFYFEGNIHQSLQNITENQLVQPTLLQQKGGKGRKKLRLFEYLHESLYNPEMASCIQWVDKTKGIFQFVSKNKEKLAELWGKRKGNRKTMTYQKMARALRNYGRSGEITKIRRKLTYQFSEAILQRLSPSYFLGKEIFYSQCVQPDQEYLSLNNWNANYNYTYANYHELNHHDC
Summary of the method: as §1

ELF4 = ELF4 (Homo sapiens, UniProt Q99607 1-663)
Sequence of ELF4 (Q99607 whole entry): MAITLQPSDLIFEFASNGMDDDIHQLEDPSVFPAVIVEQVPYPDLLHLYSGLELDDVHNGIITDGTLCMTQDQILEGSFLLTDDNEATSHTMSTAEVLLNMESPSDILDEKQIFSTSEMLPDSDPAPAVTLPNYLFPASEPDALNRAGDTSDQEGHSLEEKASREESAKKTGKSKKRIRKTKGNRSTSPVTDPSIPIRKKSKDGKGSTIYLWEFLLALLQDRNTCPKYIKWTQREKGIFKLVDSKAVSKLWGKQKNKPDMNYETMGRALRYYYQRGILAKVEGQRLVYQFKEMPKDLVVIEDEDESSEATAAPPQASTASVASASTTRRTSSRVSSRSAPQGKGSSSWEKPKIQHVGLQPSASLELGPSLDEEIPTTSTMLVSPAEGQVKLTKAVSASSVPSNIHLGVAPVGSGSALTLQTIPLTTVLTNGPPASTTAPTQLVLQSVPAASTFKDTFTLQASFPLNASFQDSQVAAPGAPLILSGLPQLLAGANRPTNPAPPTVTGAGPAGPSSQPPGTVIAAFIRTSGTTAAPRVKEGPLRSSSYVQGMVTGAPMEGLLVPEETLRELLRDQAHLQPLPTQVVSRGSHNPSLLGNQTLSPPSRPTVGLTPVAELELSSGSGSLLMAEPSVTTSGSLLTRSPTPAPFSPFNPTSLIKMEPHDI
Summary of the method: as §1

ELK4 = biological target: T7, ELK4 (Homo sapiens, UniProt P28324-2 1-405)
T7 sequence: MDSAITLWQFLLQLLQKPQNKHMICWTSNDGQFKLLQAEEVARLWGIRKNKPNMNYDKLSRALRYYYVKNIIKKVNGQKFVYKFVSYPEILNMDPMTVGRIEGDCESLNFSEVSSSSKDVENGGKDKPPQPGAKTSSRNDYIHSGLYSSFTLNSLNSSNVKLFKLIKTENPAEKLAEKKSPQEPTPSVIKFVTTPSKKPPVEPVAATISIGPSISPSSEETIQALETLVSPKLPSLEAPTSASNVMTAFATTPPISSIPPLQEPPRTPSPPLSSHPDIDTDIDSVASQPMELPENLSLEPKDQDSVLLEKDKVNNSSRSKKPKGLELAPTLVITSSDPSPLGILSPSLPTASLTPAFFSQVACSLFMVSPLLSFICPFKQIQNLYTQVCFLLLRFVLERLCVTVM
Summary of the method: as §1

ELF3 = biological target: T8, ELF3 (Homo sapiens, UniProt P78545 1-371)
T8 sequence: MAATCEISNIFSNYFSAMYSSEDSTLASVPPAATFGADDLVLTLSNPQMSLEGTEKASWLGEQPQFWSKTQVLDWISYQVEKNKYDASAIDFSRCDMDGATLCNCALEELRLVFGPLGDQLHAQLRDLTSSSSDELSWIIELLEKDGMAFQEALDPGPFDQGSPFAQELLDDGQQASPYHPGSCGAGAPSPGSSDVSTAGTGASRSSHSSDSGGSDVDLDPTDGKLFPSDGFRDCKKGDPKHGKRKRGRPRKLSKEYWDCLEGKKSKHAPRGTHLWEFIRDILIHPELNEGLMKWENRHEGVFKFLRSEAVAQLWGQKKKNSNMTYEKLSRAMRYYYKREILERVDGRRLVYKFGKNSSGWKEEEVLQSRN
Summary of the method: as §1

ETV1 = ETV1 (Homo sapiens, UniProt P50549 1-477)
Sequence of ETV1 (P50549 whole entry): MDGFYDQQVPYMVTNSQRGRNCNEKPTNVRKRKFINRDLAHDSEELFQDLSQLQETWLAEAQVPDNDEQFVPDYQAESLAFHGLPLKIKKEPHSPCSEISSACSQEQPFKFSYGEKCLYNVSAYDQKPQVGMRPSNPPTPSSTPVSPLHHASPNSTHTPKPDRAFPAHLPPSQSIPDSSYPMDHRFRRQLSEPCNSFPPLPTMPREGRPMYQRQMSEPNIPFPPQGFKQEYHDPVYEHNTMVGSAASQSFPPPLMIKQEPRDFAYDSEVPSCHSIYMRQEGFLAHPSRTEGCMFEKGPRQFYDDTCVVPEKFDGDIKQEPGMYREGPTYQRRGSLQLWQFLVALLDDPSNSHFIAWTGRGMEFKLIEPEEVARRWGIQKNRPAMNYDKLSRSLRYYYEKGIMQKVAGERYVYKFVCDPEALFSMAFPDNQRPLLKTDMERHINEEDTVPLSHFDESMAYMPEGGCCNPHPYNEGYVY
Summary of the method: as §1

ERF = biological target: T9, ERF (Homo sapiens, UniProt P50548 1-548)
T9 sequence: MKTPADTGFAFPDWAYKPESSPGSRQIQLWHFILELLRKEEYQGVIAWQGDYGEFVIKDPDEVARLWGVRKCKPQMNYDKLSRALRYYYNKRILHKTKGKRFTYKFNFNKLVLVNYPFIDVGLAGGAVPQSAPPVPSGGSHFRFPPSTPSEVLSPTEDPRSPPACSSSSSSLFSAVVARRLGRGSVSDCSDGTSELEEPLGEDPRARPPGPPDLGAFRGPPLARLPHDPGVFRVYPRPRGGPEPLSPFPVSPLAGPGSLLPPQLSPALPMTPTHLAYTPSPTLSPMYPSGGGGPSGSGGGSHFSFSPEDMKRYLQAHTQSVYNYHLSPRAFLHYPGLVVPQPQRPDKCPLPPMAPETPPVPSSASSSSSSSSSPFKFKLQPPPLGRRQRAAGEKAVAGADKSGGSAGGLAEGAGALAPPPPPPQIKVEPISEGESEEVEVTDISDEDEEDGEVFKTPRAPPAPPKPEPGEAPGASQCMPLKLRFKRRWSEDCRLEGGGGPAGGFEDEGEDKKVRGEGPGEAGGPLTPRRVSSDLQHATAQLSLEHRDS
Summary of the method: as §1

SPDEF = biological target: T10, SPDEF (Homo sapiens, UniProt O95238 1-335)
T10 sequence: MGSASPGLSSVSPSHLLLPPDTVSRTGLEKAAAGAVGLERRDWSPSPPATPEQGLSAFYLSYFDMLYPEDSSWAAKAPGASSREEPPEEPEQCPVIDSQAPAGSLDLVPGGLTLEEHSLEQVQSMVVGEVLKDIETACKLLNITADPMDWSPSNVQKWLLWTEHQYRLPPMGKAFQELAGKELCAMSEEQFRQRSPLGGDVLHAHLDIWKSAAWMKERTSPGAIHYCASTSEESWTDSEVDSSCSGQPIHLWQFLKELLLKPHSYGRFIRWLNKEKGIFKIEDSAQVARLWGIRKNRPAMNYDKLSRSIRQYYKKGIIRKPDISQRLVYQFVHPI
Summary of the method: as §1

ETV3 = biological target: T11, ETV3 (Homo sapiens, UniProt P41162-2 1-143)
T11 sequence: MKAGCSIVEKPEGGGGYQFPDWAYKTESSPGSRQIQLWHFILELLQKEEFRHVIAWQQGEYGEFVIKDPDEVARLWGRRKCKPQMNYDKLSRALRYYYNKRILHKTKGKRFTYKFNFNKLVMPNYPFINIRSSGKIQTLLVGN
Summary of the method: as §1

ETS2 = biological target: T12, ETS2 (Homo sapiens, UniProt P15036 1-469)
T12 sequence: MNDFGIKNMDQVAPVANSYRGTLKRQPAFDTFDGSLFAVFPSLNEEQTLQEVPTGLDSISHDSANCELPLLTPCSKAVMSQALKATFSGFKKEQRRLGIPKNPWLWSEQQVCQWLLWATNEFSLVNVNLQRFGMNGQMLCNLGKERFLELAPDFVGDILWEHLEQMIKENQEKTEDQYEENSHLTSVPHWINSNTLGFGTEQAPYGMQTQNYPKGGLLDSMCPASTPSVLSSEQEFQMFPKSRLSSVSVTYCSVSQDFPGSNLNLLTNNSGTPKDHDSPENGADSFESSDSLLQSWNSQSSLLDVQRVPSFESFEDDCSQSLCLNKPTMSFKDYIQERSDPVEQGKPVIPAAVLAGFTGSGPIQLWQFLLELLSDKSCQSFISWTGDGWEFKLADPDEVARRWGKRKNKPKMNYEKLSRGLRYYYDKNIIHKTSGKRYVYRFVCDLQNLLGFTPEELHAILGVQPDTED
Summary of the method: as §1

Sequence: GTACTG
- binding signal (ELK1): 1.02 fold enrichment (6-mer frequency, TF over GST control)
- binding signal (GABPA): 1.04 fold enrichment (6-mer frequency, TF over GST control)
- binding signal (ERG): 1.09 fold enrichment (6-mer frequency, TF over GST control)
- binding signal (ELF1): 1.12 fold enrichment (6-mer frequency, TF over GST control)
- binding signal (EHF): 1.06 fold enrichment (6-mer frequency, TF over GST control)
- binding signal (SPIB): 1 fold enrichment (6-mer frequency, TF over GST control)
- binding signal (ELK3): 1.08 fold enrichment (6-mer frequency, TF over GST control)
- binding signal (ETV5): 1.08 fold enrichment (6-mer frequency, TF over GST control)
- binding signal (SPIC): 1.04 fold enrichment (6-mer frequency, TF over GST control)
- binding signal (ELF4): 1.05 fold enrichment (6-mer frequency, TF over GST control)
- binding signal (ELK4): 1.15 fold enrichment (6-mer frequency, TF over GST control)
- binding signal (ELF3): 1 fold enrichment (6-mer frequency, TF over GST control)
- binding signal (ETV1): 1.02 fold enrichment (6-mer frequency, TF over GST control)
- binding signal (ERF): 1.02 fold enrichment (6-mer frequency, TF over GST control)
- binding signal (SPDEF): 1.03 fold enrichment (6-mer frequency, TF over GST control)
- binding signal (ETV3): 1.11 fold enrichment (6-mer frequency, TF over GST control)

Sequence: GAACTG
- binding signal (ERG): 1.06 fold enrichment (6-mer frequency, TF over GST control)
- binding signal (ELF1): 1.02 fold enrichment (6-mer frequency, TF over GST control)
- binding signal (EHF): 1.01 fold enrichment (6-mer frequency, TF over GST control)
- binding signal (SPIB): 1.01 fold enrichment (6-mer frequency, TF over GST control)
- binding signal (ETV5): 1.05 fold enrichment (6-mer frequency, TF over GST control)
- binding signal (SPIC): 1.26 fold enrichment (6-mer frequency, TF over GST control)
- binding signal (ELF4): 1.02 fold enrichment (6-mer frequency, TF over GST control)
- binding signal (ETV1): 1.05 fold enrichment (6-mer frequency, TF over GST control)
- binding signal (ETS2): 1.02 fold enrichment (6-mer frequency, TF over GST control)
- binding signal (ETV3): 1.09 fold enrichment (6-mer frequency, TF over GST control)
